Screens from PubChem.
Only some compounds are listed: those with a hit (about 3.9% of all), similar ones and a draw of the others.
Platelet DG rel: modulates dense granule release in human platelets; human platelet-rich plasma, SFLLRN dense granule ATP release, luminescence; inhibition, %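 (compounds screened at 7.5 µM in platelet-rich plasma)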; actives 0.22% (n = 300,000); AID 1663;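 active = mean replicate score, as percent of positive control, at or above 50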
TPT1 inhibitor: C. albicans TPT1 enzyme inhibition; recombinant caTPT1, FP RNA substrate dephosphorylation; inhibition, % at 5 µM; actives 0.81% (n = 300,000); AID 1962;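 active = inhibition above the mean of all tested compounds plus 3 SD, set per screening campaign, cut at about 24% in these data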;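 also: plate controls were DMSO alone for no effect and ferristatin control at 100 nM for full effect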
Rtt109 Vps75: blocks Candida albicans Rtt109/Vps75 acetyltransferase activity | Q5AAJ8 | purified Rtt109/Vps75, ThioGlo CoA-SH fluorescence, 4 h | inhibition, % at 34.9 µM | actives 0.16% (n = 330,000);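 active = inhibition of at least 50% in every replicate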
WT yeast gro inh: growth inhibition of WT yeast, mitochondrial fusion screen; mitochondrial fusion phenotypic screen, WT strain; inhibition, % at 10 µM; actives 2.1% (n = 190,000); in the data active = inhibition above about 58%; tested in S. cerevisiae
PHOSPHO1 block: blocks human PHOSPHO1 phosphatase activity | Q8TCT1 | recombinant PHOSPHO1, absorbance phosphatase assay | inhibition, % at 13.3 µM | actives 1.1% (n = 290,000) | AID 1565; in the data active = inhibition above about 60%
Target sequence (Q8TCT1 whole entry, looked up): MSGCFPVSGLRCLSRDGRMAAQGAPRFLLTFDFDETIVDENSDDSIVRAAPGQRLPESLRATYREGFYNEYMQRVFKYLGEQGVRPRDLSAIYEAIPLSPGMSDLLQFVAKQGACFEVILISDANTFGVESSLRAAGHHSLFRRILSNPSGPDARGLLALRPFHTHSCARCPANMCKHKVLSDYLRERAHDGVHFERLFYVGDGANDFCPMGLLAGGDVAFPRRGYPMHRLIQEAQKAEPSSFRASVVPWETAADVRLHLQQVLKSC
SKKanGAS inh: SKKanGAS growth inhibition | inhibition, % at 7.5 µM | actives 1.3% (n = 300,000) | AID 1662 | S. pyogenes SKKanGAS, kanamycin growth, BacTiter-Glo, 6 h;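 active = mean replicate score, as percent of positive control median, at least 50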;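 also: strain carries kanamycin resistance gene driven by streptokinase promoter and grows in 40 µg/ml kanamycin; loss of luminescence reflects streptokinase promoter inhibition or plain growth inhibition; 0% = median of DMSO wells and 100% = positive control at its reference dose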
Active calls of the source: *; ? = inconclusive; . = not tested or not shown.

SMILES | Platelet DG rel | TPT1 inhibitor | Rtt109 Vps75 | WT yeast gro inh | PHOSPHO1 block | SKKanGAS inh
CC(C)[C@H](N)c1nnc(SCC(=O)c2ccc(Cl)cc2)o1 | -5 | -3 | -9 | -41 | 82* | -5
CCOC(=O)C1=CNS(=O)(=O)NC1c1ccc(OC(C)=O)cc1 (centres undefined) | . | . | -3 | . | . | .
CCCCN(C)C(=S)Nc1ccc(Oc2ccccc2)cc1 | 4 | -3 | -4 | 59* | -9 | -10
CC(=O)OCC(=O)N1N=C(c2ccc3ccccc3c2)CC1c1ccccc1 (centres undefined) | 3 | 0 | -3 | 68* | -4 | -5
CCOC(=O)C(Sc1nn(C)c(=S)s1)C(C)=O (centres undefined) | 0 | 0 | -6 | -2 | 97* | 2
Cc1cc(C)n(-c2nc(C)nc(NCc3ccccc3)n2)n1 | 5 | -4 | -4 | 41 | -4 | 58*
Cc1ccc(Nc2nc3ccccc3nc2-n2nc(C)cc2C)cc1 | -5 | -1 | -13 | -8 | 26 | 7
CCOC(=O)C1CCN(Cc2ccccn2)CC1 | -11 | -4 | . | . | . | -1
CCOC(=O)/C(C(N)=NCC(C)C)=C(/O)c1ccccc1 | -1 | 2 | 7 | 1 | 61* | 2
Cc1ccc(C(=O)NCCNC(=O)c2ccc(F)cc2)cn1 | -2 | -5 | -8 | . | 19 | 14
COC(=O)c1ccc(COC(=O)CCNS(=O)(=O)c2ccc(C)c(C)c2)cc1 | . | . | 13 | . | . | .
Cc1cccc2c(C(=O)N3CCN(C(=O)c4ccco4)CC3)cc(-c3cccc(Br)c3)nc12 | -4 | 1 | 21 | 81* | 38 | 19
CC(Oc1ccccc1)C(=O)N(CCC1=CCCCC1)c1c(N)n(Cc2ccccc2)c(=O)[nH]c1=O (centres undefined) | ? | 0 | . | . | -17 | 5
O=[N+]([O-])c1ccc(Sc2ccccc2)nc1 | 11 | 1 | 5 | -11 | -5 | 4
CCN1/C(=C/c2ccc3ccccc3[n+]2CC)C=Cc2ccccc21 | 18 | 18 | ? | 83* | 9 | 52*
c1ccc2c(c1)ncn2Cc1nnc2sc(-c3ccncc3)nn12 | 1 | -5 | . | -6 | 51 | 10
